What all share (test): PBM; 200 nM protein, PBS
Common to all, as to conditions: dsDNA, one strand shown

For experiment [1], the target named is T1, VENTX (Homo sapiens, UniProt O95231 78-163, R121Q).
T1 sequence: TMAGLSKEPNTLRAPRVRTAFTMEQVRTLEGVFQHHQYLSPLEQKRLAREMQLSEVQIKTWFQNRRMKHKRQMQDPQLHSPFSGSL

In experiment [2] the target is T2, VENTX (Homo sapiens, UniProt O95231 78-163).
T2 sequence: T1 sequence with Q44R

Experiment [3] has as its target T3, VENTX (Homo sapiens, UniProt O95231 78-163, Y115F).
T3 sequence: T1 sequence with Y38F, Q44R

The target of experiment [4] is HOXB6 (Homo sapiens, UniProt P17509 132-218, K202E).
Experiment [5] has as its target HOXA2 (Homo sapiens, UniProt O43364 129-215, R185T).
The target of experiment [6] is ALX1 (Homo sapiens, UniProt Q15699 118-204, L144V).
Experiment [7] deals with ALX3 (Homo sapiens, UniProt O95076 139-225, N203Q).
The target in experiment [8] is HOXA2 (Homo sapiens, UniProt O43364 129-215, R185K).
For experiment [9], the target named is ALX1 (Homo sapiens, UniProt Q15699 118-204, L144R).
In experiment [10] the target is ALX3 (Homo sapiens, UniProt O95076 139-225).
The target in experiment [11] is ALX3 (Homo sapiens, UniProt O95076 139-225, L168Q).
For experiment [12], the target named is ALX3 (Homo sapiens, UniProt O95076 139-225, L168V).
Experiment [13] concerns the target HOXA2 (Homo sapiens, UniProt O43364 129-215, Y150S).
In experiment [14] the target is ALX1 (Homo sapiens, UniProt Q15699 118-204).
Experiment [15] has as its target ALX3 (Homo sapiens, UniProt O95076 139-225, N203S).
The target in experiment [16] is HOXA2 (Homo sapiens, UniProt O43364 129-215).
Experiment [17] has as its target HOXB6 (Homo sapiens, UniProt P17509 132-218).
For experiment [18], the target named is T4, PAX4 (Homo sapiens, UniProt O43316 9-242, F177V).
T4 sequence: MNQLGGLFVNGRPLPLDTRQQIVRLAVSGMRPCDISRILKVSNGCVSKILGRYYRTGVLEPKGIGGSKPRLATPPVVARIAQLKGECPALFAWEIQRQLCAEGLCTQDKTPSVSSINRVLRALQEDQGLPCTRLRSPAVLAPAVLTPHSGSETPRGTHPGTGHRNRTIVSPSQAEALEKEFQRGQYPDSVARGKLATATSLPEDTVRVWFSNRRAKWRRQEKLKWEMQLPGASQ

In experiment [19] the target is T5, PAX4 (Homo sapiens, UniProt O43316 9-242, R227W).
T5 sequence: T4 sequence with V169F, R219W

Experiment [20] deals with MSX2 (Homo sapiens, UniProt P35548 130-214, R199I).
The target in experiment [21] is MSX2 (Homo sapiens, UniProt P35548 130-214).
In experiment [22] the target is MSX2 (Homo sapiens, UniProt P35548 130-214, F161Y).
Experiment [23] addresses T6, NKX2-6 (Homo sapiens, UniProt A6NCS4 118-204, R150C).
T6 sequence: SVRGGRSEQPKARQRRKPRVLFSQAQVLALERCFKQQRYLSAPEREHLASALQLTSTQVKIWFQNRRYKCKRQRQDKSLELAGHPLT

Experiment [24] has as its target T7, NKX2-6 (Homo sapiens, UniProt A6NCS4 118-204).
T7 sequence: T6 sequence with C33R

In experiment [25] the target is T8, NKX2-6 (Homo sapiens, UniProt A6NCS4 118-204, F151L).
T8 sequence: T6 sequence with C33R, F34L

Numbering of substitutions follows the chain as printed.

Sequence of ALX3 (Homo sapiens, UniProt O95076 139-225, N203Q) (O95076 139-225 N203Q): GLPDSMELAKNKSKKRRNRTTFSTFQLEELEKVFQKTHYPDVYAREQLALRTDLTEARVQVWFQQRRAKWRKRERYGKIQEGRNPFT
Sequence of HOXB6 (Homo sapiens, UniProt P17509 132-218) (P17509 132-218): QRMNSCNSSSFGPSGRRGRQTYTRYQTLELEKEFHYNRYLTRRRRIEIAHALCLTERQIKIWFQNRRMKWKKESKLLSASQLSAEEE
Sequence of HOXB6 (Homo sapiens, UniProt P17509 132-218, K202E) (P17509 132-218 K202E): as the sequence (P17509 132-218) above, with K71E counted along it
Sequence of MSX2 (Homo sapiens, UniProt P35548 130-214) (P35548 130-214): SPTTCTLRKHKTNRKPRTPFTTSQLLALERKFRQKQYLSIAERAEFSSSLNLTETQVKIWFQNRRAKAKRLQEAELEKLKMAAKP
Sequence of ALX3 (Homo sapiens, UniProt O95076 139-225, L168V) (O95076 139-225 L168V): as the sequence (O95076 139-225 N203Q) above, with L30V, Q65N counted along it
Sequence of ALX3 (Homo sapiens, UniProt O95076 139-225, N203S) (O95076 139-225 N203S): as the sequence (O95076 139-225 N203Q) above, with Q65S counted along it
Sequence of MSX2 (Homo sapiens, UniProt P35548 130-214, F161Y) (P35548 130-214 F161Y): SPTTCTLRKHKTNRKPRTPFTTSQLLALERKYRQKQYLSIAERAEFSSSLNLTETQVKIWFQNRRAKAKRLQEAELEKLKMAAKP
Sequence of ALX3 (Homo sapiens, UniProt O95076 139-225, L168Q) (O95076 139-225 L168Q): as the sequence (O95076 139-225 N203Q) above, with L30Q, Q65N counted along it
Sequence of ALX3 (Homo sapiens, UniProt O95076 139-225) (O95076 139-225): as the sequence (O95076 139-225 N203Q) above, with Q65N counted along it
Sequence of MSX2 (Homo sapiens, UniProt P35548 130-214, R199I) (P35548 130-214 R199I): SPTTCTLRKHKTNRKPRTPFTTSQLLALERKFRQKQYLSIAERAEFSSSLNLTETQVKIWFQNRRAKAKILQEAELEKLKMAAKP
Sequence of HOXA2 (Homo sapiens, UniProt O43364 129-215) (O43364 129-215): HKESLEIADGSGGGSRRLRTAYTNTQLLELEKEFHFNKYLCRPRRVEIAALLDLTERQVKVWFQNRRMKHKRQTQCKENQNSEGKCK
Sequence of ALX1 (Homo sapiens, UniProt Q15699 118-204) (Q15699 118-204): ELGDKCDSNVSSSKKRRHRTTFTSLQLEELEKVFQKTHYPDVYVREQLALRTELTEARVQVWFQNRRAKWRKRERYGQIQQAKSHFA
Sequence of ALX1 (Homo sapiens, UniProt Q15699 118-204, L144R) (Q15699 118-204 L144R): as the sequence (Q15699 118-204) above, with L27R counted along it
Sequence of HOXA2 (Homo sapiens, UniProt O43364 129-215, R185K) (O43364 129-215 R185K): as the sequence (O43364 129-215) above, with R57K counted along it
Sequence of ALX1 (Homo sapiens, UniProt Q15699 118-204, L144V) (Q15699 118-204 L144V): as the sequence (Q15699 118-204) above, with L27V counted along it
Sequence of HOXA2 (Homo sapiens, UniProt O43364 129-215, Y150S) (O43364 129-215 Y150S): as the sequence (O43364 129-215) above, with Y22S counted along it
Sequence of HOXA2 (Homo sapiens, UniProt O43364 129-215, R185T) (O43364 129-215 R185T): as the sequence (O43364 129-215) above, with R57T counted along it

With GCCCAGGC, the binding signal is 7.88 upbm affinity estimate (log intensity, higher = more binding, comparable within an allelic series) in experiment [1]; 7.61 upbm affinity estimate (log intensity, higher = more binding, comparable within an allelic series) in [2]; 7.8 upbm affinity estimate (log intensity, higher = more binding, comparable within an allelic series) in experiment [3]; 8.91 upbm affinity estimate (log intensity, higher = more binding, comparable within an allelic series) in [4]; 6.96 upbm affinity estimate (log intensity, higher = more binding, comparable within an allelic series) in [5]; 6.2 upbm affinity estimate (log intensity, higher = more binding, comparable within an allelic series) in experiment [6]. The binding signal was 7.68 upbm affinity estimate (log intensity, higher = more binding, comparable within an allelic series) in experiment [7]; 10 upbm affinity estimate (log intensity, higher = more binding, comparable within an allelic series) in [8]; 6.3 upbm affinity estimate (log intensity, higher = more binding, comparable within an allelic series) in [9]; 7.31 upbm affinity estimate (log intensity, higher = more binding, comparable within an allelic series) in experiment [10]; 7.59 upbm affinity estimate (log intensity, higher = more binding, comparable within an allelic series) in experiment [11]; 7.69 upbm affinity estimate (log intensity, higher = more binding, comparable within an allelic series) in [12]. Also, the binding signal in experiment [13] is 10.3 upbm affinity estimate (log intensity, higher = more binding, comparable within an allelic series); in [14], 6.12 upbm affinity estimate (log intensity, higher = more binding, comparable within an allelic series); in experiment [15], 7.71 upbm affinity estimate (log intensity, higher = more binding, comparable within an allelic series); in experiment [16], 7.01 upbm affinity estimate (log intensity, higher = more binding, comparable within an allelic series); in experiment [17], 8.63 upbm affinity estimate (log intensity, higher = more binding, comparable within an allelic series).

Consider ACATATTA, for which the binding signal in [1] is 10.6 upbm affinity estimate (log intensity, higher = more binding, comparable within an allelic series); in experiment [2] it was 11.3 upbm affinity estimate (log intensity, higher = more binding, comparable within an allelic series); in [3], 10.4 upbm affinity estimate (log intensity, higher = more binding, comparable within an allelic series); in [7], 8.55 upbm affinity estimate (log intensity, higher = more binding, comparable within an allelic series); in experiment [18], 10.8 upbm affinity estimate (log intensity, higher = more binding, comparable within an allelic series); in experiment [19], 11 upbm affinity estimate (log intensity, higher = more binding, comparable within an allelic series).

In the case of CCGCGGTC, the binding signal is 7.69 upbm affinity estimate (log intensity, higher = more binding, comparable within an allelic series) in experiment [1]; 7.87 upbm affinity estimate (log intensity, higher = more binding, comparable within an allelic series) in [2]; 7.89 upbm affinity estimate (log intensity, higher = more binding, comparable within an allelic series) in experiment [3]; 9.33 upbm affinity estimate (log intensity, higher = more binding, comparable within an allelic series) in experiment [20]; 9.33 upbm affinity estimate (log intensity, higher = more binding, comparable within an allelic series) in [21]; 9.33 upbm affinity estimate (log intensity, higher = more binding, comparable within an allelic series) in experiment [22].

Consider AAATTACC, for which the binding signal in experiment [1] is 11.1 upbm affinity estimate (log intensity, higher = more binding, comparable within an allelic series); in experiment [2] it was 11.5 upbm affinity estimate (log intensity, higher = more binding, comparable within an allelic series); in [3], 11 upbm affinity estimate (log intensity, higher = more binding, comparable within an allelic series); in [4] it was 9.94 upbm affinity estimate (log intensity, higher = more binding, comparable within an allelic series); in [17], 11.6 upbm affinity estimate (log intensity, higher = more binding, comparable within an allelic series).

On to CGGGTCGC, for which the binding signal is 8.13 upbm affinity estimate (log intensity, higher = more binding, comparable within an allelic series) in experiment [1]; 8.41 upbm affinity estimate (log intensity, higher = more binding, comparable within an allelic series) in experiment [2]; 8.28 upbm affinity estimate (log intensity, higher = more binding, comparable within an allelic series) in [3]; 9.33 upbm affinity estimate (log intensity, higher = more binding, comparable within an allelic series) in experiment [23]; 9.47 upbm affinity estimate (log intensity, higher = more binding, comparable within an allelic series) in experiment [20]; 9.59 upbm affinity estimate (log intensity, higher = more binding, comparable within an allelic series) in experiment [21]. In addition, the binding signal in [22] is 9.55 upbm affinity estimate (log intensity, higher = more binding, comparable within an allelic series).

As to CCACGCGC, the binding signal in [1] is 8.13 upbm affinity estimate (log intensity, higher = more binding, comparable within an allelic series); in experiment [2], 8.26 upbm affinity estimate (log intensity, higher = more binding, comparable within an allelic series); in experiment [3] it was 8.14 upbm affinity estimate (log intensity, higher = more binding, comparable within an allelic series); in experiment [4], 9.05 upbm affinity estimate (log intensity, higher = more binding, comparable within an allelic series); in experiment [17], 8.96 upbm affinity estimate (log intensity, higher = more binding, comparable within an allelic series).

Take CCCGACCG: the binding signal in [1] is 8.21 upbm affinity estimate (log intensity, higher = more binding, comparable within an allelic series); in experiment [2], 8.16 upbm affinity estimate (log intensity, higher = more binding, comparable within an allelic series); in experiment [3], 8.1 upbm affinity estimate (log intensity, higher = more binding, comparable within an allelic series); in [23] it was 9.21 upbm affinity estimate (log intensity, higher = more binding, comparable within an allelic series); in experiment [7], 7.73 upbm affinity estimate (log intensity, higher = more binding, comparable within an allelic series); in experiment [10] it was 7.81 upbm affinity estimate (log intensity, higher = more binding, comparable within an allelic series). The binding signal is 7.73 upbm affinity estimate (log intensity, higher = more binding, comparable within an allelic series) in [11]; 7.72 upbm affinity estimate (log intensity, higher = more binding, comparable within an allelic series) in experiment [12]; 7.76 upbm affinity estimate (log intensity, higher = more binding, comparable within an allelic series) in [15].

As for ACGCCGCC, the binding signal is 8.33 upbm affinity estimate (log intensity, higher = more binding, comparable within an allelic series) in experiment [1]; 8.43 upbm affinity estimate (log intensity, higher = more binding, comparable within an allelic series) in experiment [2]; 8.35 upbm affinity estimate (log intensity, higher = more binding, comparable within an allelic series) in experiment [3]; 9.13 upbm affinity estimate (log intensity, higher = more binding, comparable within an allelic series) in experiment [24]; 9.22 upbm affinity estimate (log intensity, higher = more binding, comparable within an allelic series) in [25].

The values above are taken from article PMC11006913.
